Screens (PubChem)
T cruzi growth-1: T. cruzi intracellular proliferation inhibitors, primary screen, cell-based, beta-gal Tulahuen parasites, NIH3T3 host, luminescence. T. cruzi beta-gal in NIH3T3, GalScreen luminescence, 90 h. inhibition, % at 8.34 µM. 77,000 tested, 5.9% active. AID 624255, 2012;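 active means mean inhibition above about 93%, with at least 55% of replicates each passing it, limit read from the data, passing the limit was not always enough; inconclusive means only one of those two conditions holds; inactive means neither condition holds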
C diff growth: C. difficile growth inhibitors, primary screen, HTS; Clostridium difficile clinical isolate growth, OD600, 24 h; active compounds read low; growth activity, negative = inhibition, % at 16 µg/mL (by protocol); 86,000 tested, 0.25% active;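 active means mean growth activity at or below -80% and every replicate also at or below -80%; inconclusive means mean at or below -80% but some replicate above -80%; inactive means mean growth activity above -80%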
T cruzi growth-2: T. cruzi intracellular proliferation inhibitors, confirmation, cell-based, NIH3T3 host, beta-gal parasite, luminescence, cherry-pick | inhibition, % at 8.35 µM | 5,600 tested, 72% active | AID 651739, 2012 | T. cruzi beta-gal in NIH3T3, GalScreen luminescence, 90 h | shares compounds with T cruzi growth-1;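 active means mean replicate inhibition above about 95% and at least 55% of replicates individually reaching it, limit read from the data; inconclusive means only one of the two criteria is met; inactive means neither criterion is met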
T cruzi growth-3: inhibitors of intracellular T. cruzi replication, confirmation, NIH3T3 host cells, beta-gal parasites, cherry-pick, set 2. T. cruzi beta-gal in NIH3T3, GalScreen luminescence, 90 h. 5,600 tested, 21% active. inhibition, % at 2.09 µM. shares compounds with T cruzi growth-1;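 active means mean inhibition above about 95%, with at least 55% of replicates also reaching it, limit read from the data; inconclusive means meets just one of the two conditions; inactive means meets neither condition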
NIH3T3 tox: cytotoxicity in mouse NIH/3T3 fibroblasts, confirmation, cytotoxicity control for T. cruzi proliferation inhibitor project, cell-based, cherry-pick, single point; 5,600 tested, 14% active; cytotoxicity (signal decrease), % at 8.35 µM; shares compounds with T cruzi growth-1; NIH/3T3 viability, CellTiter-Glo ATP luminescence, 90 h;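 active means mean signal decrease across replicates above about 35% based on untreated-well scatter, with enough replicates individually passing, limit read from the data; inconclusive means no rule stated though some were filed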
NIH3T3 tox 2: NIH/3T3 fibroblast cytotoxicity, confirmation, cytotoxicity control, cell-based, cherry-pick, single point, set 2; inhibition, % at 24.9 µM; shares compounds with T cruzi growth-1; 5,600 tested, 56% active; NIH/3T3 viability, CellTiter-Glo ATP luminescence, 90 h;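 active means mean loss of cell viability signal at or above a set limit, and enough replicates individually reaching it; inconclusive means meets only the mean limit or only the replicate share; inactive means meets neither condition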
Numbers stand for hits; – = inactive; ? = inconclusive; · = no result given. The sample as a whole holds a higher share of hits than the screen did.

SMILES	T cruzi growth-1	C diff growth	T cruzi growth-2	T cruzi growth-3	NIH3T3 tox	NIH3T3 tox 2
C[C@@H]1CCCCO[C@H](CN(C)C(=O)Nc2ccc3c(c2)OCO3)[C@H](C)CN([C@H](C)CO)C(=O)c2cc(NC(=O)CCCN(C)C)ccc2O1	104	–	–	–	–	–
Cc1ccc(-c2ccc([C@H]3[C@@H](CO)N4C(=O)CN(C(=O)Nc5cccc(F)c5)C[C@@H]34)cc2)cc1	·	–	·	·	·	·
O=C(NC1CCCC1)[C@@H]1[C@@H](CO)[C@@H]2Cn3c(ccc(-c4ccncc4)c3=O)[C@@H]2N1CCc1ccccc1	–	–	·	·	·	·
CN1C(=O)c2cc(NC(=O)c3ccc(C(F)(F)F)cc3)ccc2OC[C@@H]2O[C@@H](CC(=O)NC3Cc4ccccc4C3)CC[C@H]21	100	–	106	–	?	43
O=S(=O)(N[C@H]1CC[C@H](CCn2cc(-c3cccnc3)nn2)O[C@H]1CO)c1ccccc1	–	–	·	·	·	·
C[C@@H]1CCCCO[C@@H](CN(C)Cc2ccc(Cl)c(Cl)c2)[C@@H](C)CN([C@H](C)CO)C(=O)c2cc(NC(=O)c3ccccc3)ccc2O1	96	–	114	–	–	–
O=C(C1=C[C@@H](c2ccc3c(c2)OCO3)C[C@@H](OCc2ccc(CO)cc2)O1)N1CCCCC1	·	–	·	·	·	·
O=C(C[C@@H]1C[C@@H]2c3cc(NC(=O)C4CCC4)ccc3O[C@@H]2[C@H](CO)O1)NCc1cccc(F)c1	–	·	·	·	·	·
O=C(C[C@@H]1C=C[C@H](NC(=O)CN2CCOCC2)[C@H](CO)O1)NCc1cccc(F)c1	–	·	·	·	·	·
C[C@@H]1CN([C@@H](C)CO)S(=O)(=O)c2ccc(C3=CCCCC3)cc2O[C@H]1CN(C)C(=O)c1ccc(F)cc1	?	–	102	–	54	26
O=C(Nc1ccc(F)cc1)N1CCCCN2[C@H](C1)[C@H](c1ccc(C#Cc3ccccc3)cc1)[C@@H]2CO	123	–	102	–	–	76
C[C@H]1CN([C@@H](C)CO)C(=O)c2cccc(NC(=O)Nc3ccc4c(c3)OCO4)c2O[C@H]1CN(C)Cc1ccncc1	–	–	·	·	·	·
CN1c2ccc(Br)cc2[C@@H]2[C@@H](CCN2S(=O)(=O)c2ccccc2)[C@@H]1CO	–	–	·	·	·	·
C[C@@H]1CCCCO[C@H](CN(C)Cc2ccncc2)[C@H](C)CN([C@@H](C)CO)C(=O)c2cc(NS(=O)(=O)c3cccs3)ccc2O1	–	–	·	·	·	·
C[C@H]1CN([C@@H](C)CO)C(=O)c2cc(NC(=O)C3CCCCC3)ccc2O[C@@H]1CN(C)Cc1ccc(C(F)(F)F)cc1	92	–	–	–	–	–
Cc1ccc(S(=O)(=O)N(C)C[C@H]2Oc3c(NC(=O)Nc4ccccc4)cccc3C(=O)N([C@@H](C)CO)C[C@@H]2C)cc1	–	–	·	·	·	·
C[C@@H]1CN([C@@H](C)CO)S(=O)(=O)c2ccc(-c3ccccc3)cc2O[C@H]1CN(C)S(C)(=O)=O	–	–	·	·	·	·
O=C1CN(S(=O)(=O)Cc2ccccc2)C[C@@H]2[C@H](c3ccc(C#CCC4CCCC4)cc3)[C@@H](CO)N12	·	–	·	·	·	·
CC(C)CC#Cc1cnc2c(c1)C(=O)N([C@H](C)CO)C[C@@H](C)[C@H](CN(C)Cc1cccc(F)c1)O2	102.6	–	106.1	–	–	102.0
C[C@@H]1CN([C@H](C)CO)C(=O)c2cc(NC(=O)Nc3ccc(C(F)(F)F)cc3)ccc2O[C@@H](C)CCCCO[C@H]1CN(C)C(=O)Nc1ccc(F)cc1	–	–	·	·	·	·
COc1ccc(-c2ccc([C@H]3[C@@H](CO)N4C(=O)CN(Cc5ccc(F)cc5)C[C@@H]34)cc2)cc1	·	–	·	·	·	·
C[C@H]1CN([C@@H](C)CO)S(=O)(=O)c2ccc(-c3cncnc3)cc2O[C@H]1CN(C)Cc1cncnc1	–	–	·	·	·	·
COc1ccc(S(=O)(=O)N2CC[C@@H]3[C@H]2c2cc(C#Cc4ccccc4OC)ccc2N[C@@H]3CO)cc1	107	–	106	111	–	–
CC(=O)N1CC(=O)N2[C@H](C1)[C@H](c1ccc(-c3cccc(C(=O)N(C)C)c3)cc1)[C@@H]2CO	·	–	·	·	·	·
